This assay concerns P. falciparum stage V gametocytes. Also on record: BacTiter-Glo ATP luminescence viability of purified stage V gametocytes in 384-well plates, per cent inhibition versus DMSO. The following applies: 48 h, 5 µM, inhibitor.

Like-named read-outs stand apart in the source and are kept apart here. Out of some 13,000 compounds screened, about 3,200 (25%) showed an effect of 50% or more. Some of the results follow.

The % Inhibition is the relative decrease from the control value, in per cent. Turning to `O=[N+]([O-])c1cccc(-c2nc(-c3ccc(Br)cc3)[nH]c2-c2ccc(Br)cc2)c1` [TCMDC-124605], the “% Inhibition” value is reported as -41.82%. As for `Cc1cc(N2CCN(CC3CCCCC3)CC2)nc(Nc2ccc(Br)cc2)n1` [TCMDC-137021], the “% Inhibition” value is reported as -43.3%. Turning to `O=C(NC1CCCCC1)N(CCCn1ccnc1)Cc1csc(-c2ccc(CNCc3ccccc3)cc2)n1` [TCMDC-141645], the “% Inhibition” value was found to be 7.097%.

`CC(CN(C)C)C(=O)Nc1ccc(-c2cccc(-c3nc4ccccc4[nH]3)c2)cc1` (centres unmarked) [TCMDC-137099]: the “% Inhibition” value is recorded as -5.672%. On the same count and under the same terms, as for `Cc1[nH]c(C)c(-c2ccc(Sc3ccc(Cl)cc3)cc2)c(=O)c1Br` [TCMDC-137404], the figure is 66.05%. In the case of `Cc1cc(N[C@@H](Cc2ccccc2)C(=O)NC2CCCC2)nc(NCCOc2ccccc2)n1` [TCMDC-134755], the “% Inhibition” value was 31.62%. Take `O=C(Nc1ccc(C(F)(F)F)cc1)c1ccc(S(=O)(=O)NC2CCCN(CC3CCCCC3)C2)cc1` (centres unmarked) [TCMDC-133678]: the “% Inhibition” value is reported as 5.433%. For the compound `Nc1nc(N)c2c(ccc3c2ccn3CCCCO)n1` [TCMDC-137959], the “% Inhibition” value is given as 31.47%. On to `Cc1cc(NC(=O)Nc2ccc(Oc3ccccc3)cc2)c2ccccc2n1` [TCMDC-134657], for which the “% Inhibition” value was -9.366%. Consider `COc1ccc(CCN(C)CCCOc2ccc(NC(=O)c3cccc4c(=O)c5ccccc5[nH]c34)cc2)cc1OC` [TCMDC-132116], for which the “% Inhibition” value is listed as 43.65%. Take `COc1cc2ccccc2c(CNCCCCCCNCc2c(OC)c(OC)cc3ccccc23)c1OC` [TCMDC-137795]: the “% Inhibition” value came out at 103.3%. As for `CCOc1cc(Cc2cnc(N)nc2N)cc(OCC)c1OCC` [TCMDC-137696], the “% Inhibition” value came to -8.766%.

For `Cc1ccccc1C1CCN(C2CCC(NC(=O)c3cc4cc(C(C)C)ccc4[nH]3)CC2)CC1` (stereo not drawn) [TCMDC-133554], the “% Inhibition” value is given as 15.06%. With `CC(C)C1C(=O)N(S(C)(=O)=O)C2CCN(C(=O)c3ccc(CN4CCCCC4)c([N+](=O)[O-])c3)C12` (centres unmarked) [TCMDC-138195], the “% Inhibition” value came out at 96.13%. For `FC(F)(F)c1ccc2[nH]c(-c3ccc(-c4cccc(CNCc5cnn(-c6ccccc6)n5)c4)s3)nc2c1.O=C(O)C(F)(F)F` [TCMDC-132968], the “% Inhibition” value was -47.17%.

Consider `Cc1nc(-c2ccc(-c3ccc(NC(=O)Nc4ccc(I)c(OCCN(C)C)c4)cc3)c(C)c2)no1` [TCMDC-139107], for which the “% Inhibition” value is -54.47%. Turning to `c1ccc(Oc2ccc(Nc3ccnc4cc(-c5csc(CN6CCCCC6)n5)ccc34)cc2)nc1` [TCMDC-138428], the “% Inhibition” value is -35.56%. In the case of `CO/C(=C\C=C\c1cc2cc(Cl)c(Cl)cc2[nH]1)C(=O)NCCCNCCN(C)c1ccccc1` [TCMDC-139496], the “% Inhibition” value turned out to be 56.16%. In the case of `COc1ccc(-c2ccc(CNCc3ccccc3)cc2)cc1S(=O)(=O)NCCN1CCCC1` [TCMDC-132230], the “% Inhibition” value is reported as 103.5%. Take `FC(F)(F)c1cccc(Nc2nc3ccccc3nc2Nc2cccc(C(F)(F)F)c2)c1` [TCMDC-124162]: the “% Inhibition” value is listed as 95.6%. Still for that read-out and setting: next, `C=C(C)COc1ccc(-c2n[nH]c(C(F)(F)F)c2-c2ccccc2OC)c(O)c1` [TCMDC-124477]: 8.317%; `CS(=O)(=O)Nc1ccc2[nH]cc(C3CCN(CC(O)C4CCN(C(=O)/C=C/c5ccc(Cl)c(Cl)c5)CC4)CC3)c2c1` (centres unmarked) [TCMDC-134176]: 30.58%. As to `CO/C(=C\C=C\c1cc2cc(Cl)c(Cl)cc2[nH]1)C(=O)NCCCN1CCN(c2cccc(CCCO)c2)CC1` [TCMDC-139412], the “% Inhibition” value worked out at 14.82%. For `O=C(/C=C/c1ccc(Cl)c(Cl)c1)NCCCN1CCC(c2c[nH]c3ccccc23)CC1` [TCMDC-139332], the “% Inhibition” value was found to be 45.36%. On the same count and under the same terms, as for `CC[C@H]1CN2CC[C@H]1C[C@H]2[C@H](O)c1cc(-c2ccc(C)cc2)nc2ccc(OC)cc12` [TCMDC-141192], the figure is 31.69%; as for `Nc1ncc(-c2cn[nH]c2)cc1-c1nc2ccc(F)cc2[nH]1` [TCMDC-133559], 26.39%. In the case of `Cc1ccc2c(NN=CC=Cc3ccccc3)cc(C)nc2c1` [TCMDC-142075], the “% Inhibition” value is -22.28%.

For `CCN(CC)Cc1cc(Nc2ccnc3cc(Cl)ccc23)ccc1O` [TCMDC-123932], the “% Inhibition” value was -15.23%.

Turning to `Cc1cc(C)c2oc(-c3cccc(NC(=O)c4ccc([N+](=O)[O-])o4)c3C)nc2c1` [TCMDC-123704], the “% Inhibition” value amounted to 43.1%.

`NCc1cccc(-c2ccc3ccnc(N)c3c2)c1` [TCMDC-136889]: the “% Inhibition” value stood at 55.02%.

For the compound `O=C(/C=C/c1ccc(Cl)c(Cl)c1)NCCCCCCN1CCCN(C(=O)Nc2ccc(Cl)c(Cl)c2)CC1` [TCMDC-135933], the “% Inhibition” value was found to be 52.33%. On to `NC(=O)c1ccccc1Nc1nc(Nc2cccc(N3CCN(CCO)CC3)c2)ncc1Cl` [TCMDC-134114], for which the “% Inhibition” value came to 94.95%. With `COc1cccc(OC)c1CN1CCC(N(C)CCCCCCCCCN2CCC(OC(=O)Nc3ccccc3-c3ccccc3)CC2)CC1` [TCMDC-134690], the “% Inhibition” value stood at 126.7%. Turning to `CC(C)c1ccc(Nc2nc(NCCc3cnc[nH]3)nc(NCc3ccccc3)n2)cc1` [TCMDC-139741], the “% Inhibition” value is recorded as -6.505%. `COc1cccc2cc(C(=O)N[C@@H](CC(C)C)C(=O)N[C@H](/C=N/NC(=O)Cc3cccnc3)CCc3ccccc3)oc12` [TCMDC-135634]: the “% Inhibition” value stood at -9.897%. `COC(=O)/C=C/c1ccc(CC(C)NCC(O)c2cccc(C(F)(F)F)c2)cc1` (centres unmarked) [TCMDC-131503]: the “% Inhibition” value (% Inhibition) is -2.875%.

In the case of `CN(c1ccc(NC(=O)Nc2cc(C(C)(C)C)on2)cc1)c1ccnc(NCCN2CCOCC2)n1` [TCMDC-141706], the “% Inhibition” value came to 2.344%. Same read-out and setting: next, `COc1ccccc1-c1cccc(CNC2CCN(CC3Cn4c(=O)ccc5ccc(F)c3c54)CC2)c1` (stereo not drawn) [TCMDC-134411]: 15.92%; `CCN1CCc2c1cc(C(=O)N[C@@H](Cc1ccccc1)[C@H](O)CNC(C)(C)c1cccc(C(F)(F)F)c1)cc2N1CCCCS1(=O)=O` [TCMDC-135451]: 62.24%; `CCCCn1c(-c2ccco2)nc2c(c(=O)c3ccccc3n2C)c1=O` [TCMDC-124920]: 70.03%. For `CC(=O)N/N=C/[C@H](CCc1ccccc1)NC(=O)[C@H](CC(C)C)NC(=O)c1ccc(F)cc1` [TCMDC-135965], the “% Inhibition” value was 1.649%. As to `CCCc1cc(N2CCC(c3ccccc3)(N3CCCCC3)CC2)nc(Nc2ccc(OC)cc2)n1` [TCMDC-132389], the “% Inhibition” value was -43.67%. Still for that read-out and setting: as for `CC[C@H]1CN2CC[C@H]1C[C@H]2[C@H](O)c1ccnc2ccc(C#N)cc12` [TCMDC-138234], the figure is 18.99%; as for `Cc1[nH]c(C)c(-c2ccc(Oc3cccc(OC(F)(F)F)c3)cc2)c(=O)c1Cl` [TCMDC-137389], 30.57%; as for `O=C(/C=C/c1ccc(Cl)c(Cl)c1)NCCCCCN1CCC(C(=O)Nc2ccc(F)c(Cl)c2)CC1` [TCMDC-136112], 0.5724%. As for `COc1ccc2nccc([C@H](O)CN3CCC(NCc4ccc5c(c4C)OCCO5)CC3)c2n1` [TCMDC-136066], the “% Inhibition” value came out at 21.32%. As for `CCCCCn1c(Sc2ccc(C#N)c([N+](=O)[O-])c2)nnc1-c1ccc(Cl)cc1` [TCMDC-135598], the “% Inhibition” value is given as 19.94%. For the compound `COc1cccc(CN2CCC(N3CCc4cc(NC(=O)c5cc(C)on5)ccc43)C2)c1OC` (centres unmarked) [TCMDC-135077], the “% Inhibition” value is given as 7.17%. As for `CCNc1cc(C(=O)N[C@@H](Cc2ccccc2)[C@H](O)CN[C@@H](C)c2ccccc2)cc(N2CCCC2=O)c1` [TCMDC-138823], the “% Inhibition” value was 8.317%. For the compound `O=c1cc(NC[C@@H]2CCC[C@@H]2NCc2ccc(Cl)c(Cl)c2)[nH]c2ccccc12` [TCMDC-139627], the “% Inhibition” value is given as -25.41%. Take `COc1cc2c(Nc3ccc(NC(=O)c4ccccc4)cc3)ncnc2cc1OCCCN1CCOCC1` [TCMDC-125873]: the “% Inhibition” value came out at -52.63%. Same read-out and setting: as for `CCc1cn2c3c(cc(C(=O)N[C@@H](Cc4ccccc4)[C@H](O)CNC4CCOCC4)cc13)N(CC(F)(F)F)S(=O)(=O)CC2` [TCMDC-135652], the figure is 61.24%. Regarding `COc1ccc2nccc([C@@H](O)CN3CCC(NC(=O)Cn4nc(-c5ccc(C(F)(F)F)cc5)ccc4=O)CC3)c2c1` [TCMDC-141042], the “% Inhibition” value is listed as -2.454%. As for `Cc1cccc2nc(-c3ccc(-c4cccc(CN5CCCCC5)c4)s3)[nH]c12.O=C(O)C(F)(F)F` [TCMDC-133911], the “% Inhibition” value is on record as -13.55%.

With `CN1CCC(NCc2cccc(-c3cccc(-c4nc5ccc(C(F)(F)F)cc5[nH]4)c3)c2)CC1` [TCMDC-132735], the “% Inhibition” value was 38.83%.

As to `O=C(NCCCCN1CCC(O)(c2ccc(Cl)cc2)CC1)c1ccc(Br)cc1` [TCMDC-131982], the “% Inhibition” value was -5.43%. For the compound `Cc1cccc2[nH]c(-c3cccc(-c4ccc(NC(=O)C(C)C(=O)NC(C)C)cc4)c3)nc12` (centres unmarked) [TCMDC-132149], the “% Inhibition” value was -14.66%.

For `CCCCCC(C)N=C(Nc1ccc([N+](=O)[O-])cc1O)Nc1ccccc1Br` (centres unmarked) [TCMDC-140073], the “% Inhibition” value worked out at -48.06%.

As to `Cc1cc(NC2CCCC2)nc(Nc2ccccc2)n1` [TCMDC-133459], the “% Inhibition” value was -35.61%. As to `CCCN1CCN(c2ccccc2NS(=O)(=O)c2ccc(C(=O)Nc3ccc(Cl)cc3)cc2)CC1` [TCMDC-136350], the “% Inhibition” value was 1.888%.

For the compound `CCN(CCNC(=O)C1CCN(c2cc(-c3cccc(C)c3)ncn2)CC1)Cc1ccccc1` [TCMDC-124739], the “% Inhibition” value was 86.1%. Regarding `Cc1nc(-c2ccc(C(F)(F)F)cn2)sc1C(=O)N1CCc2cc3nccc(N4CCN5CCC[C@H]5C4)c3cc21` [TCMDC-140330], the “% Inhibition” value is given as -2.363%. On the same count and under the same terms, as for `COc1cc2c(cc1OC)C(C(=O)Nc1ccc(C(F)(F)F)cc1)C(c1cccs1)N(C)C2=O` (stereo not drawn) [TCMDC-123797], the figure is 62.6%; as for `CC(C)(C)N1CCC(N(Cc2ccc(-c3ccc(C(F)(F)F)cc3)cc2)C(=O)Cn2c(CCc3cccc(F)c3F)nc(=O)c3cccnc32)CC1` [TCMDC-136050], 107.4%.

For `CS(=O)(=O)CCN(CCS(C)(=O)=O)Cc1ccc(-c2ccc3ncnc(Nc4ccc(OCc5cccc(F)c5)c(Cl)c4)c3c2)o1` [TCMDC-138624], the “% Inhibition” value is given as 0.5882%.

The values are drawn from PMC4552634, “A New Set of Chemical Starting Points with Plasmodium falciparum Transmission-Blocking Potential for Antimalarial Drug Discovery” (PLoS ONE, 2015).
